# From PubChem BioAssay (NCI)
# About 83,000 compounds went through this panel and 20% of them were active in at least one assay; those are over-represented in the sample as a whole.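 Each cell line was grown in a 96-well plate and treated with one concentration of compound for 48 hours. Values below 10 were considered active.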 Values without a mark were called inactive. Activity calls are given as the source filed them.
# Legend:
# Assay in all cases: NCI-60 one-dose screen, 48 h (100 = growth as untreated, 0 = no growth, -100 = all killed)
# Conditions in all cases: 10 µM unless noted
# HCT-15 colon = system: HCT-15 colon
# HT29 colon = system: HT29 colon
# SNB-75 CNS = system: SNB-75 CNS
# SNB-19 CNS = system: SNB-19 CNS
# U251 CNS = system: U251 CNS
# PC-3 prostate = system: PC-3 prostate
# SK-MEL-5 melanoma = system: SK-MEL-5 melanoma
# UACC-62 melanoma = system: UACC-62 melanoma
# LOX IMVI melanoma = system: LOX IMVI melanoma
# SK-MEL-28 melanoma = system: SK-MEL-28 melanoma
Compound,growth (HCT-15 colon),growth (HT29 colon),growth (SNB-75 CNS),growth (SNB-19 CNS),growth (U251 CNS),growth (PC-3 prostate),growth (SK-MEL-5 melanoma),growth (UACC-62 melanoma),growth (LOX IMVI melanoma),growth (SK-MEL-28 melanoma)
Cc1ccc(NC(=O)c2[nH]c(SCCN(C)C)nc2-c2ccc(F)cc2)cc1Nc1ccc2ncn(C)c(=O)c2c1,65.4%,21.4%,66%,92.4%,66.6%,88.5%,30.8%,12.5%,28%,16.5%
COc1ccc(/C(=C\c2cc(OC)c(OC)c(OC)c2)C(=O)N2CCN(c3ccccc3)CC2)cc1O,97.2%,101%,77.4%,97.6%,96.3%,84.4%,97.1%,88.4%,94%,105%
CC1=C(C(=O)Nc2ccc(F)cc2)C(c2ccc(Cl)cc2)C2=C(CC(C)(C)CC2=O)N1 (stereo not given),84.6%,98%,66%,86%,81.6%,61.7%,75.9%,77.4%,87.8%,82.6%
CCSc1ccc([C@@H]2[C@@H](O)C(=O)N2c2cc(OC)c(OC)c(OC)c2)cc1,14.1%,9.27% (active),85.8%,35.5%,21%,28.1%,0.317% (active),40.4%,25.9%,71%
CCN(CC)C(Cl)=Nc1ccc(Cl)cc1,98.1%,97.3%,88.5%,95.5%,94%,103%,102%,102%,102%,106%
C1=C\CCCCN2CC[C@H]3[C@H](CCCC/C=C\CCCN4C[C@@H](CCCCC/1)C[C@@H]3C4)C2,25.3%,9.89% (active),44.3%,106%,72.3%,76.7%,71%,92%,65.5%,-90.3% (active)
CCc1ccc(Nc2ncnc3c2cnn3-c2cccc(Br)c2)cc1,101%,108%,78.4%,95.3%,94.3%,94.9%,96.6%,91.7%,96.3%,107%
C#CC[C@@H]1C[C@]2(C)[C@H]3CC=C4[C@H]5[C@@H](C)[C@H](C)CC[C@]5(C(=O)NCCCCCCCCN)CC[C@@]4(C)[C@]3(C)CC[C@H]2C(C)(C)[C@H]1OC(C)=O,-62.1% (active),-65.4% (active),83.2%,64.8%,-90.8% (active),-21.7% (active),91.9%,105%,-52.9% (active),103%
C#CC[C@@H]1C[C@]2(C)[C@H]3CC=C4[C@H]5CC(C)(C)CC[C@]5(C(=O)NCCCCN)CC[C@@]4(C)[C@]3(C)CC[C@H]2C(C)(C)[C@H]1OC(C)=O,8.51% (active),5.83% (active),-79.9% (active),6.48% (active),-77.9% (active),27%,93.9%,106%,-70.2% (active),102%
COc1ccc(/C=C/C(=O)c2ccc(NC(=O)CSc3nnc(-c4ccc(Cl)cc4)n3-c3ccccc3)cc2)cc1,80.5%,98.7%,84.2%,96.2%,88.2%,84.5%,84.1%,74.6%,105%,104%
O=C(NNC(=S)Nc1ccccc1)c1ccc(Nc2ncnc3c2cnn3-c2cccc(Br)c2)cc1,110%,105%,80%,101%,114%,93.5%,100%,94.6%,97.3%,110%
CCCCn1c(-c2ccc(F)cc2)nc2cc(OC)c(OC)cc2c1=O,105%,107%,98.8%,97.6%,105%,102%,89.8%,81.8%,98.3%,97.5%
CCCCCCCCCCCCCC[N+](C)(C)CCCCCCCCCCCCCC,75.1%,30.5%,62.9%,70.4%,44.7%,12.6%,69.4%,42.6%,51.8%,89.3%
Oc1[nH]c2ccccc2c1/C=c1/ccc2c(c1)N=C(c1ccc(C(F)(F)F)cc1)N=2,44.5%,37.9%,48.7%,61.6%,32.5%,32.5%,69.9%,47.2%,43.4%,52.8%
CCCCCCCCCCCCCCCCS(=O)(=O)Nc1cc(C(=O)NN)cc(C(=O)NN)c1,50.5%,88%,94.3%,52.2%,47.9%,38.8%,73.7%,70.3%,70%,91.9%
C/C(=N\NC(=S)N1CCCCC1)c1ccccn1,22.1%,8.66% (active),28.8%,22.9%,3.98% (active),9.88% (active),-33.2% (active),-14.3% (active),13.4%,37%
C/C(CC(=O)NNc1ccc([N+](=O)[O-])cc1)=N\Nc1ccc([N+](=O)[O-])cc1,49.6%,71.4%,97.3%,104%,78.5%,54.7%,59.4%,9.12% (active),70.3%,114%
CCc1ccc2c(c1)N(CCO)C1=C(C(=O)OC1)C2c1cccc(Br)c1 (stereo not given),26.3%,3.88% (active),2.55% (active),37.9%,24%,30.1%,33.2%,35.5%,42.2%,49%
CCCCCCCCCCCC1=NC(C)(C)CN1C(C)(C)CO,8.9% (active),-29.3% (active),49.3%,114%,21.4%,54.9%,8.52% (active),-69.5% (active),-35.1% (active),-5.89% (active)
NC(=O)Nc1ccc2ncnc(Nc3cccc(O)c3)c2c1,108%,106%,102%,93.1%,87.9%,102%,101%,105%,101%,114%
C#CC[C@@H]1C[C@]2(C)[C@H]3CC=C4[C@H]5[C@@H](C)[C@H](C)CC[C@]5(C(=O)NCCCN5CCN(CCCN)CC5)CC[C@@]4(C)[C@]3(C)CC[C@H]2C(C)(C)[C@H]1OC(C)=O,-83.7% (active),-72.8% (active),-61.5% (active),-46.1% (active),-75.8% (active),15%,-7.08% (active),-68.1% (active),-83.2% (active),-84.6% (active)
CCOC(=O)NNc1cccc(Cl)c1,107%,109%,77.2%,98%,100%,89.7%,101%,83.8%,92.8%,109%
O=c1c2sc3ccccc3c2nnn1-c1ccc(F)c(Cl)c1,56.7%,69.9%,39.5%,61.1%,59.1%,54.8%,67.3%,78.4%,58.1%,72.7%
CN1CCN(Cc2ccc(NC(=O)c3cncc(C#Cc4ncc5ccccn45)c3)cc2C(F)(F)F)CC1,19.2%,5.13% (active),34.3%,39%,-27.7% (active),21.9%,52.3%,51.7%,25.7%,8.57% (active)
Fc1cnccc1-c1nc2ccc3[nH]ncc3c2c2c1CCCC2,12.4%,25.4%,-25.5% (active),44.2%,29.6%,27.1%,29%,17.3%,22.8%,24.3%
CC(=O)Nc1nonc1-c1nc2ccccc2n1Cc1ccc(C(C)(C)C)cc1,90.4%,74.1%,50.2%,80.1%,75.7%,28.6%,79.9%,81.6%,63%,101%
